Laboratory results published in PubChem BioAssay (NCI).
About 79,000 compounds went through this panel and 15% of them were active in at least one assay; those are over-represented in the sample as a whole. Activity calls are given as the source filed them. Cut-off read from the data, not from the text of the source: active = growth inhibition above about 70%; inactive = the rest.

Assay: NCI Yeast Anticancer Drug Screen. Data for the rad50EPP+ strain (AID 151);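 note: 0% = growth of vehicle-treated control cultures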
Conditions: S. cerevisiae rad50 mutant strain, at 100.0 µM, stronger effect = higher value
How it was run: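 One strain with a rad50 alteration (rad50EPP+) was compound-treated, its growth then compared to that of vehicle controls.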

| SMILES | growth inhibition |
| --- | --- |
| S=C(N/N=C(/c1ccccc1)c1ccccn1)N1CCCCCC1 | 6% (inactive) |
| Cc1ccc2[nH]c3c(C)c4cc[n+](C)cc4c(C)c3c2c1 | 88% (active) |
| CNC(=O)OCc1c(COC(=O)NC)c(-c2ccc(-c3ccccc3)cc2)n(C)c1C | -1% (inactive) |
| COc1ccccc1/C=C1\Sc2scc(-c3cccc([N+](=O)[O-])c3)[n+]2C1=O | 88% (active) |
| O=[N+]([O-])c1ccc2c(c1)C(N1CCN(CCO)CC1)Cc1ccc(F)cc1S2 (stereo not drawn) | 1% (inactive) |
| Cc1ccc(CCC2=CCCc3c2ccc2ccccc32)cc1 | 58% (inactive) |
| O=[N+]([O-])c1cccc2nccc(NCCCO)c12 | 46% (inactive) |
| Cc1ccc(-n2cc(-c3ccc(Cl)cc3)c(C#N)c2N)cc1 | 56% (inactive) |
| Cc1ccc(S/N=C\c2ccccc2O)cc1 | 35% (inactive) |
| O=C(O)C1OC1(c1cccc(Cl)c1)c1ccccc1Cl (stereo not drawn) | 36% (inactive) |
| NC(=S)N/N=C\c1nccc2ccccc12 | 97% (active) |
| Clc1cccc(C(Nc2nncs2)Nc2nncs2)c1Cl | 92% (active) |
| O=C(OCC=C1CCCC1)c1cc([N+](=O)[O-])cc([N+](=O)[O-])c1 | 92% (active) |
| O=C(Nc1ccccc1)C(=O)C(C(=O)c1ccccc1)C(c1ccccc1)c1ccccc1 (stereo not drawn) | -1% (inactive) |
| N#CN1C2CCC1CC(=O)C2 | -33% (inactive) |
| COc1ccccc1C(=O)OCC1CCCN2CCCCC12 (stereo not drawn) | 98% (active) |
| CCNc1nnc(CSc2nc(-c3ccccc3)c(-c3ccccc3)[nH]2)s1 | 5% (inactive) |
| O=C1c2ccccc2-c2n[nH]c3cccc1c23 | 73% (active) |
